Assay results as given in PubChem BioAssay.

Test: compound effects on differentiated 3T3-L1 adipocyte viability – cell-based, 3T3-L1 adipocytes, calcein-AM fluorescence, 48 h, basal, profiling panel (AID 1163)
Settings: 3T3-L1 adipocytes viability, higher = more signal
Also: test concentration not given here.

Row | SMILES | z-score
1 | C=C(CCCC)/C(=C/C[C@@H](OC(=O)c1ccncc1)c1ccccc1OCCO)c1cnc2ccccc2c1 | 1.21
2 | [N-]=[N+]=Nc1ccccc1C[C@]1(C(=O)N2CCOCC2)N=C(c2ccc(OCCCO)cc2)O[C@H]1c1ccccc1 | 0.854
3 | CCCNC(=O)[C@@H]1c2ccccc2C(=O)N(C(C)C)[C@H]1c1ccc(CO)cc1 | 0.306
4 | O=C1O[C@H](c2ccccc2)[C@H](c2ccccc2)N2[C@H]1[C@@H](C(=O)Nc1nc3ccccc3s1)[C@]1(C(=O)Nc3ccc(C#CC4(O)CCCCCC4)cc31)[C@H]2c1ccccc1OCCO | 0.248
5 | O=C1OCC=C[C@H]2OC34C=CCN(Cn5nnc6ccccc65)C(=O)[C@H]3N(CCCO)C(=O)[C@@H]4[C@@H]12 (some centres not stated) | 0.832
6 | COC(=O)[C@@]1(Cc2ccccc2)[C@H]2c3cc(C(=O)N(C)C)n(Cc4c(CO)[nH]cc(C)c4=O)c3C[C@H]2CN1C(=O)c1ccccc1 | -0.284
7 | COC(=O)[C@@]1(Cc2ccc(OC)cc2)[C@H]2c3cc(C(=O)N(C)C)n(Cc4ccc(Cl)c(C(F)(F)F)c4)c3C[C@H]2CN1C(=O)c1ccccc1 | -0.88
8 | C=CCNC(=O)[C@H]1[C@@H]2C(=O)O[C@@H](c3ccccc3)[C@@H](c3ccccc3)N2[C@@H](c2ccc(O)cc2)[C@]12C(=O)N(C(=O)OCCOC)c1ccccc12 | 1.19
9 | CCCCCCCCCCC(O)C1C=CC2C(=O)N(C)C(=O)C2N1NC(=O)OC(C)(C)C (configuration not stated) | 0.0766
10 | NC(N)=NCCCn1cc(CNC(=O)[C@@H](N)Cc2ccccc2)nn1 | -0.637
11 | CCOC(=O)C1CCCCN1 (configuration not stated) | 0.542

Test: compound effects on hepatocellular carcinoma cell viability – HepG2, calcein-AM fluorescence, 48 h, basal, profiling panel (AID 1164)
Settings: higher = more signal

Row | SMILES | z-score
12 | Cc1ccc(S[C@]2(C(=O)O)CC(=O)N(Cc3cc(C(F)(F)F)cc(C(F)(F)F)c3)[C@@H]2c2ccc(CO)cc2)cc1 | -0.618
13 | CC(C)Cc1ccc(CN2CC[C@@H](NC(=O)Nc3ccccc3)C2)cc1 | -4.91
14 | C=CC1c2cc(O)c(OC)cc2CCN1Cc1cc2c(cc1Br)OCO2 (configuration not stated) | -4.07
15 | O=C1O[C@H](c2ccccc2)[C@H](c2ccccc2)N2[C@H]1[C@@H](C(=O)N1CCN(c3ncccn3)CC1)[C@]1(C(=O)Nc3ccc(C#CC4(O)CCCCCC4)cc31)[C@H]2c1ccc(OCCO)cc1 | 0.473
16 | COC(=O)C(CC#Cc1ccc2c(c1)[C@]1(C(=O)N2)[C@H](c2ccccc2OCCO)N2[C@H](c3ccccc3)[C@H](c3ccccc3)OC(=O)[C@H]2[C@@H]1C(=O)NC[C@H](O)c1ccccc1)C(=O)OC | 0.876
17 | Cc1ccccc1C(O)C1C=CC2C(=O)N(C)C(=O)C2N1N(c1ccccc1)c1ccccc1 (configuration not stated) | 0.655
18 | CCC[C@@H]1C[C@@]1(CCC)[C@@H](NC(=O)OCc1ccccc1)c1ccc(-c2ccccc2)cc1 | 0.0422
19 | CN(C)C(=O)C1N=C(c2ccc(OCCCO)cc2)N(c2ccccc2)O1 (configuration not stated) | 0.411
20 | O=C1O[C@H](c2ccccc2)[C@H](c2ccccc2)N2[C@H]1[C@@H](C(=O)O)[C@]1(C(=O)Nc3ccc(C#CC4=CCCCC4)cc31)[C@H]2c1ccc(O)cc1 | 0.85
21 | C=CCOC(=O)[C@H]1[C@@H]2C(=O)O[C@@H](c3ccccc3)[C@@H](c3ccccc3)N2[C@@H](c2ccc(OCCOC(=O)[C@H]3C[C@H]4C(=O)N[C@@H](CCCCNC(C)=O)C(=O)N4[C@H]3c3ccc(O)cc3)cc2)[C@]12C(=O)Nc1ccccc12 | 1.27
22 | CN1C(=O)C2C=CC(C(O)c3cccc4ccccc34)N(N3CCCCC3)C2C1=O (configuration not stated) | -0.776
23 | C=CCOC(=O)[C@H]1[C@@H]2C(=O)O[C@@H](c3ccccc3)[C@@H](c3ccccc3)N2[C@@H](c2ccc(OCCOC(=O)[C@@H]3C[C@@H]4C(=O)N5CCC[C@H]5C(=O)N4[C@@H]3c3ccc(O)cc3)cc2)[C@]12C(=O)Nc1ccc(I)cc12 | 0.018
24 | O=C1C2C=CC(C(O)c3ccccc3)N(Nc3ccccc3F)C2C(=O)N1c1ccccc1 (configuration not stated) | 0.925
25 | CN(C)c1ccc(C(O)C2C=CC3C(=O)N(c4ccccc4)C(=O)C3N2Nc2ccc([N+](=O)[O-])cc2)cc1 (configuration not stated) | 0.583
26 | [N-]=[N+]=NCc1ccccc1[C@H]1OC(c2ccc(OCCCO)cc2)=N[C@@]1(CCS(=O)(=O)c1ccccc1)C(=O)N1CCCCC1 | -0.0898
27 | C=CCOC(=O)[C@H]1[C@@H]2C(=O)O[C@@H](c3ccccc3)[C@@H](c3ccccc3)N2[C@@H](c2ccc(OCCOC(=O)[C@@H]3C[C@@H]4C(=O)N[C@@H](CCCCNC(C)=O)C(=O)N4[C@@H]3c3ccc(O)cc3)cc2)[C@]12C(=O)Nc1ccc(I)cc12 | -0.786
28 | COc1cc2c(cc1OC)CN(C(=O)[C@@H]1[C@H]3C(=O)O[C@H](c4ccccc4)[C@H](c4ccccc4)N3[C@H](c3ccc(OCCO)cc3)[C@@]13C(=O)Nc1ccc(C#CC4(O)CCCCCC4)cc13)CC2 | 0.988
29 | C=C(/C(=C/C[C@H](OC(C)=O)c1ccccc1OCCO)c1cc(C(=O)OC)ccc1OC)C(C)C | -0.644

Row | SMILES | z-score
30 | CCOC(=O)C[C@H]1[C@H](OC(=O)c2cc3ccccc3oc2=O)[C@@H](NC(=O)c2ccc(-c3ccccc3)cc2)c2cc(OCCCO)ccc2N1C(=O)c1ccc2ccccc2n1 | 1.25
31 | CN(C)CCCCNC(=O)[C@@H]1C[C@@H]2C(=O)N[C@@H](Cc3ccccc3)C(=O)N2[C@@H]1c1cccc(OCCO)c1 | 1.13
32 | COc1ccc([Si](C)(C)[C@@H]2[C@@H](CCO)O[C@]3(C(=O)N(Cc4ccc(N5CCCCC5=O)cc4)c4ccccc43)[C@H]2C)cc1 | -0.347
33 | COCCOC(=O)N1C(=O)[C@@]2(c3cc(C#CC4=CCCCC4)ccc31)[C@H](c1ccccc1OCCO)N1[C@H](c3ccccc3)[C@H](c3ccccc3)OC(=O)[C@H]1[C@@H]2C(=O)Nc1nc2ccccc2s1 | 0.416
34 | CCCCC(=C=CC[C@@H](O)c1ccccc1OCCO)C[C@@H](O)COCc1ccccc1 | 0.522
35 | Cc1ccc(S[C@]2(C(=O)NCC(F)(F)F)CC(=O)N(Cc3ccccc3)[C@@H]2c2ccc(CO)cc2I)cc1 | -0.425
36 | O=C(NCC(F)(F)F)[C@@H]1c2ccccc2C(=O)N(Cc2cc(F)cc(C(F)(F)F)c2)[C@H]1c1ccc(CO)cc1 | -0.158
37 | C=C(CCCC)/C(=C/C[C@@H](OC(=O)c1ccncc1)c1ccccc1OCCO)c1cnc2ccccc2c1 | -0.158
38 | [N-]=[N+]=Nc1ccccc1C[C@]1(C(=O)N2CCOCC2)N=C(c2ccc(OCCCO)cc2)O[C@H]1c1ccccc1 | 1.58
39 | CCCNC(=O)[C@@H]1c2ccccc2C(=O)N(C(C)C)[C@H]1c1ccc(CO)cc1 | 0.997
40 | O=C1O[C@H](c2ccccc2)[C@H](c2ccccc2)N2[C@H]1[C@@H](C(=O)Nc1nc3ccccc3s1)[C@]1(C(=O)Nc3ccc(C#CC4(O)CCCCCC4)cc31)[C@H]2c1ccccc1OCCO | -1.54
41 | O=C1OCC=C[C@H]2OC34C=CCN(Cn5nnc6ccccc65)C(=O)[C@H]3N(CCCO)C(=O)[C@@H]4[C@@H]12 (some centres not stated) | -0.64
42 | COC(=O)[C@@]1(Cc2ccccc2)[C@H]2c3cc(C(=O)N(C)C)n(Cc4c(CO)[nH]cc(C)c4=O)c3C[C@H]2CN1C(=O)c1ccccc1 | 1.2
43 | COC(=O)[C@@]1(Cc2ccc(OC)cc2)[C@H]2c3cc(C(=O)N(C)C)n(Cc4ccc(Cl)c(C(F)(F)F)c4)c3C[C@H]2CN1C(=O)c1ccccc1 | -0.585
44 | C=CCNC(=O)[C@H]1[C@@H]2C(=O)O[C@@H](c3ccccc3)[C@@H](c3ccccc3)N2[C@@H](c2ccc(O)cc2)[C@]12C(=O)N(C(=O)OCCOC)c1ccccc12 | -0.513
45 | CCCCCCCCCCC(O)C1C=CC2C(=O)N(C)C(=O)C2N1NC(=O)OC(C)(C)C (configuration not stated) | -5.09
46 | NC(N)=NCCCn1cc(CNC(=O)[C@@H](N)Cc2ccccc2)nn1 | -0.948
47 | CCOC(=O)C1CCCCN1 (configuration not stated) | 0.0621
